Data on 33 compounds can be found in PubChem BioAssay (NCATS).

Molecules are shown by their SMILES. Records with an inconclusive call do not appear. A call without a number means that no potency is given here. The source made the active and inactive calls. Calls follow the shape of the dose curve; as a rule, active = well fitted inhibition curve with a large enough effect; inconclusive = small, poorly fitted or top-dose-only effect; inactive = no such curve, though single readings can be large or run the other way.
Potency is read from the fitted curve at half-maximal effect.

A short description of this test: qHTS to identify inhibitors of the type 1 interferon - major histocompatibility complex class I in skeletal muscle: primary screen against the NCATS Mechanism Interrogation Plate v5.0 (MIPE) Libary (AID 1347411). Also: nearly all actives have a fitted effect of over 65% in size. The conditions noted are these: iHSKM cells + IFN-b, HiBiT-tagged MHC-I luminescence, 24 h; series mostly up to 45.8 µM. The essentials:
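Immortalized human myoblasts (C25cl48) with HiBit knocked into endogenous HLA-B*08:01 were stimulated with 4 ng/ml IFN-beta and given compounds in 11-point 1:3 titration from 46 uM. After 24 h at 37 C, lytic HiBiT luminescence was read.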
Consider `Cc1nc([C@](C)(O)CO)sc1-c1cnc(N)c(O[C@H](C)c2cc(F)ccc2-n2nccn2)c1`, for which the Potency entry is “inactive”. For `Cc1ccc(-c2ccc3c(ccc4sc5c(c43)NC[C@@H](C)NC5=O)n2)cn1` the value was 18.6 µM (active). In the case of `COc1ccc(C(=O)C2CCN(CC(=O)N(Cc3nc4c(c(=O)[nH]3)COCC4)CC3CC3)CC2)cc1`, the Potency entry was “inactive”. For `COc1ccc(Cl)c(Nc2nc3ccccc3nc2NS(=O)(=O)c2cccc(NC(=O)C(C)(C)N)c2)c1` the value was “inactive”.

Turning to `c1cc(Nc2cc(C3CC3)[nH]n2)nc(Nc2ccc3nc[nH]c3c2)n1`, the Potency is 1.31 µM (active). As for `C[C@H]1[C@H](O)O[C@@H]2O[C@@]3(C)CC[C@H]4[C@H](C)CC[C@@H]1[C@@]24OO3`, the Potency entry was “inactive”. For `CC(C)c1c2cc(-c3ccnc(NC4CCC(NC5CCOCC5)CC4)n3)ccc2nn1C` (stereo not drawn) the value was 0.104 µM (active). On to `CN[C@@H]1[C@H](O[C@H]2[C@H](O[C@@H]3[C@@H](O)[C@H](O)[C@@H](N=C(N)N)[C@H](O)[C@H]3N=C(N)N)O[C@@H](C)[C@]2(O)C=O)O[C@@H](CO)[C@H](O)[C@H]1O`, for which the Potency result is “inactive”.

`COCCOc1cnc2ccn([C@H](C)c3nnc4c(F)cc(-c5cnn(C)c5)cn34)c(=O)c2c1`: the Potency result was “inactive”. With `CNCc1ccc(-c2cc(-c3nc(-c4ccc(S(=O)(=O)C(C)C)cc4)cnc3N)on2)cc1`, the Potency entry is “inactive”.

Regarding `CC(C)(C)C(=O)CN1C(=O)[C@H](NC(=O)Nc2cccc(C(=O)O)c2)CN(C2CCCCC2)c2ccccc21`, the Potency result was “inactive”.

As for `CC(O)c1cc(C(=O)N[C@@H](C)Cn2ccc(-c3ccc(C#N)c(Cl)c3)n2)n[nH]1` (stereo partly drawn), the Potency result is “inactive”. For `CCN1CCN(Cc2ccc(NC(=O)c3ccc(C)c(/C=C/c4cnc5[nH]ccc5c4OC)c3)cc2C(F)(F)F)CC1` the value was 6.58 µM (active); for `Cc1cc(Nc2cc(N3CCN(C)CC3)nc(/C=C/c3ccccc3)n2)n[nH]1`, 5.23 µM (active). For `CN1CCN(c2ccc(C(=O)Nc3n[nH]c4ccc(Cc5cc(F)cc(F)c5)cc34)c(NC3CCOCC3)c2)CC1` the value was 16.5 µM (active); for `Cc1cccc(Oc2cnc(=O)[nH]c2)c1`, “inactive”. On to `O=C(NOCC(O)CO)c1ccc(F)c(F)c1Nc1ccc(I)cc1F` (stereo not drawn), for which the Potency result is “inactive”. In the case of `CCNCc1nc2c(N)nc3ccccc3c2n1CC(C)(C)O`, the Potency entry was “inactive”. Take `COc1cc(C(=O)NC2CCN(C)CC2)c(F)cc1Nc1ncc2c(n1)N(C1CCCC1)CC(F)(F)C(=O)N2C`: the Potency is 14.7 µM (active). On to `CNC(=O)c1cc(Oc2ccc3nc(N[C@@H]4CCCC[C@H]4O)sc3c2)ccn1`, for which the Potency result was “inactive”.

With `CS(=O)(=O)c1ccc(-c2nnc(/C=C/c3nnc(-c4ccc(C#N)cc4)o3)n2-c2ccccc2Cl)nc1`, the Potency entry is “inactive”. Consider `CCN1CCN(Cc2ccc(NC(=O)c3ccc(C)c(NC(=O)c4cncc(-c5cccs5)c4)c3)cc2C(F)(F)F)CC1`, for which the Potency is 2.94 µM (active). With `CC(C)[C@@H](CS(=O)(=O)C(C)C)N1C(=O)[C@@](C)(CC(=O)O)C[C@H](c2cccc(Cl)c2)[C@H]1c1ccc(Cl)cc1` the entry was “inactive”. On to `Cc1cc(O)c(-c2ccc([C@@H](C)CN(C)C)cc2)c2c1[nH]c(=O)c1sccc12`, for which the Potency was 0.104 µM (active). Regarding `CCO[C@@H]1OC(=O)C[C@@H]1NC(=O)[C@@H]1CCCN1C(=O)[C@@H](NC(=O)c1ccc(N)c(Cl)c1)C(C)(C)C`, the Potency result is “inactive”. For the compound `O=C(NCc1cccc(O)c1)Nc1nc(-c2ccncc2)cs1`, the Potency is 18.6 µM (active). With `CN1CCN(C2CCC(n3cc(-c4ccc(Oc5ccccc5)cc4)c4c(N)ncnc43)CC2)CC1` (stereo not drawn), the Potency is 11.7 µM (active). Consider `COCCN1CCN(Cc2ccc(-c3n[nH]c4c3C(=O)c3c(NC(=O)NN5CCOCC5)cccc3-4)cc2)CC1`, for which the Potency is 0.208 µM (active). For `Cc1ccc(NC(=O)Nc2cc(C(F)(F)F)ccc2F)cc1Nc1ccc2c(c1)NC(=O)/C2=C\c1ccc[nH]1`, the Potency is 23.4 µM (active). For `CCOc1cc2ncc(C#N)c(Nc3ccc(F)c(Cl)c3)c2cc1NC(=O)/C=C/CN(C)C` the value was 2.62 µM (active); for `COc1cc2ncnc(Nc3cccc(Cl)c3F)c2cc1OC(=O)N1CCN(C)C[C@H]1C`, “inactive”.

With `CO[C@H]1C[C@@H]2CC[C@@H](C)[C@@](O)(O2)C(=O)C(=O)N2CCCC[C@H]2C(=O)O[C@H]([C@H](C)C[C@@H]2CC[C@@H](OP(C)(C)=O)[C@H](OC)C2)CC(=O)[C@H](C)/C=C(\C)[C@@H](O)[C@@H](OC)C(=O)[C@H](C)C[C@H](C)/C=C/C=C/C=C/1C`, the Potency is 18.6 µM (active). Turning to `COC(=O)N(C)c1c(N)nc(-c2nn(Cc3ccccc3F)c3ncccc23)nc1N`, the Potency result was “inactive”.
